This is a sample that favours compounds with a hit; in the whole collection about 11% have one here.
G9a inh = qHTS Assay for Inhibitors of Histone Lysine Methyltransferase G9a | AID 504332, 2011 | G9a H3K9 monomethylation, AlphaScreen, 2 h | Potency, µM (titrated, usually from 102 µM), for the others: top-dose activity, negative = inhibition, hits mostly inhibitors | Histone-lysine N-methyltransferase EHMT2 (Homo sapiens), Q96KQ7 | hit rate 8.8% among 350,000; also: % is scaled to controls: 0 for no effect and ±100 for the full control effect; nearly all actives have a fitted effect of over 75% in size
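AlphaScreen read-out: biotin-H3K9 peptide (500 nM) methylation by 20 nM enzyme with 20 uM SAM, 2 h at room temperature after 15 min compound preincubation; anti-monomethyl H3K9 antibody plus donor/acceptor beads, 10 min dark.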
BAZ2B block = qHTS Assay for Inhibitors of BAZ2B. AlphaScreen BAZ2B-H3K14Ac peptide displacement. Potency, µM (highest dose often 114 µM), for inactives: top-dose activity change, negative = inhibition, usual class: inhibitors. hit rate 4.4% among 360,000. AID 504333, 2011; also: % is scaled to controls: 0 for no effect and ±100 for the full control effect; nearly all actives have a fitted effect of over 60% in size
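AlphaScreen displacement: compounds (up to 110uM) incubated 30 min at room temperature with a preformed 50 nM BAZ2B/50 nM biotinylated H3K14Ac peptide complex in PBS pH 7.4 with Tween-20. Donor and acceptor beads at 10 ug/mL final added, 20 min light-protected before reading.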
JMJD2A Tudor inh = qHTS Assay for Inhibitors of JMJD2A-Tudor Domain | hit rate 4.4% among 390,000 | AID 504339, 2011 | AlphaScreen JMJD2A-Tudor / H3K4me3 peptide binding | Potency, µM (titrated, usually from 114 µM), for inactives: at the highest dose activity change, negative = inhibition, usual class: inhibitors; also: % is scaled to controls: 0 for no effect and ±100 for the full control effect; nearly all actives have a fitted effect of over 50% in size
VDR inh = Inhibitors of the vitamin D receptor (VDR): qHTS; Potency, µM, without a hit: max response, negative = inhibition, hits mostly inhibitors; AID 504847, 2011; VDR-SRC2-3 peptide fluorescence polarization, 2 h; hit rate 0.93% among 400,000; also: % is scaled to controls: 0 for no effect and ±100 for the full control effect
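Compounds are added to VDR with labelled SRC2-3 coactivator peptide and held 2 h at room temperature. Inhibition of the VDR–peptide interaction is then read as a change in fluorescence polarization.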
HP1b chromo inh = HTS for Inhibitors of HP1-beta Chromodomain Interactions with Methylated Histone Tails. Potency, µM (highest dose often 114 µM), inactives show at the highest dose activity change, negative = inhibition, actives largely listed as inhibitors. AlphaScreen HP1-beta / biotin-H3K9me3 peptide binding. hit rate 0.56% among 390,000. AID 540317, 2011; also: nearly all actives have a fitted effect of over 70% in size
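Compound inhibition of the preformed complex between 50 nM HP1-beta and 50 nM biotinylated H3K9me3 peptide was read by AlphaScreen. Buffer was PBS pH 7.4 with 0.01% Tween-20. Incubations ran 30 min at room temperature, with 10 ug/mL donor/acceptor beads.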
PLK1 PBD inh = qHTS for Inhibitors of PLK1-PDB (polo-like kinase 1 - polo-box domain): Primary Screen. AID 720504, 2013. hit rate 2.8% among 360,000. Potency, µM, for inactives: max response, negative = inhibition, most hits filed as inhibitors. Serine/threonine-protein kinase PLK1 (Homo sapiens), P53350. Plk1 PBD binding of FITC phosphopeptide, fluorescence polarization; also: series mostly up to about 57 µM; % is scaled to controls: 0 for no effect and ±100 for the full control effect; nearly all actives have a fitted effect of over 65% in size
Target sequence (P53350 whole entry, looked up, the tested form may be a part): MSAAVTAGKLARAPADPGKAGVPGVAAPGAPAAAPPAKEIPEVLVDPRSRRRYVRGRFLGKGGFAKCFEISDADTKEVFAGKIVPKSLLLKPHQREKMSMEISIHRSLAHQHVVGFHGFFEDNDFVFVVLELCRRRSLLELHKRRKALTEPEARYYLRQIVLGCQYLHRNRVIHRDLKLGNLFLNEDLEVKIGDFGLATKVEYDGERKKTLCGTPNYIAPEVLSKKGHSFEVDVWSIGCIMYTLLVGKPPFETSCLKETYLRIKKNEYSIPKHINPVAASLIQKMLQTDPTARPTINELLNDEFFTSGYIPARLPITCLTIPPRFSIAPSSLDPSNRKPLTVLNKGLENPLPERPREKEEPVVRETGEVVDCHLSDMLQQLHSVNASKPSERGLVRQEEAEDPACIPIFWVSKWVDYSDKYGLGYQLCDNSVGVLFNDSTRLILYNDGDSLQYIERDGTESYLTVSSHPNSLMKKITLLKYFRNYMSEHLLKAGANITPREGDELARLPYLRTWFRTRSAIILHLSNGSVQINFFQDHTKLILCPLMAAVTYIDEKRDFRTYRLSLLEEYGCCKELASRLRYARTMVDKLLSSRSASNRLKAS
* hit, by the source's call; ? = inconclusive; / = no result given; [ ] = remark or other dose. Calls follow the shape of the dose curve; as a rule, active = well fitted curve in the direction sought with a large enough effect; inconclusive = small, poorly fitted or top-dose-only effect, or another doubt; inactive = no such curve, though single readings can be large; an effect the other way counts as inactive or inconclusive. Potency is read from the fitted curve at half-maximal effect.

SMILES	G9a inh	BAZ2B block	JMJD2A Tudor inh	VDR inh	HP1b chromo inh	PLK1 PBD inh
Cc1ccc(OCc2n[nH]c(=S)n2-c2ccc(Br)cc2)cc1	2%[0.501 µM]	-33%	-35%	-14%	2%	-17%
O=C1N/C(=N/O)S/C1=C/c1cccc([N+](=O)[O-])c1	-37%	/	-18%	10%	6%	-17%
O=C(O)c1ccc(-c2cccc([N+](=O)[O-])c2)o1	-16%	?	-6%[11.4 µM]	0%	24%	-28%
S=C(NCCCc1ccccc1)Nc1ccccc1	39%	-9%	-7%	-7%	54%	0%
Cc1sc2nc(CSC(C)C(=O)Nc3ccc(Cl)cn3)[nH]c(=O)c2c1C (stereo unspecified)	-8%[12.7 µM]	5%	-23%	-12%	34%	?
COCCn1c(SC(C)C(=O)NCC2CCCO2)nc2scc(-c3ccc(F)cc3)c2c1=O (stereo unspecified)	-30%	8%	-8%	-16%	15%	7%
COCCn1nnnc1C(c1cccc(C(F)(F)F)c1)N1CCN(Cc2ccccc2)CC1 (stereo unspecified)	50µM*	?	-29%	-11%	5%	-3%
Cc1oc(-c2ccccc2F)nc1CS(=O)CC(=O)NC1CCCCC1 (stereo unspecified)	/	6%	-4%	-18%	30%	-9%
CCn1c(-c2cc(Cl)ccc2OC)n[nH]c1=S	5.6µM*	0%	7.1µM*	15%	20%	-7%
CSCCC(c1nc2ccccc2[nH]1)n1c(/C=C/c2ccc(F)c(F)c2)nc2ccccc21 (stereo unspecified)	/	/	/	/	/	-14%
CCOC(=O)C1(C)Oc2ccccc2C(C(=O)OC)=C1C(=O)OC (stereo unspecified)	28µM*	/	3%	?	63%	?
Cc1cccc(NC(=O)c2cc3c(=O)n4ccccc4nc3n2C)c1C	8%[59 µM]	3%	-15%	12%	8%	/
COc1ccc(-n2c3c(cc(-c4nc(-c5ccc(C)cc5)cs4)c2=O)C(=O)CC(C)(C)C3)cc1	2%[59 µM]	7%	3%	-13%	76%	/
Cc1cc(C)c2sc(NC(=O)c3ccc(S(=O)(=O)N4CCOCC4)cc3)nc2c1	3%[59 µM]	-2%	-3%	14%	21%[57 µM]	/
CC(C)c1ccc(C2c3[nH]c4ccccc4c3C[C@H]3C(=O)N(c4ccccc4C(=O)N4CCC[C@@H]4C(=O)O)C(=O)N23)cc1 (stereo partly specified)	13%[12.7 µM]	-22%	-33%	-1%	-5%	42µM*
COc1ccc(/C=N/Nc2nc(C)cc(=O)[nH]2)cc1OC	?	-25%	25µM*	3%	33%	-4%
O=C1CSC(=S)N1/N=C/C=C/c1ccccc1	40µM*	?	?	-5%	?	?
C=C(C)Cn1c(-c2ccncc2)n[nH]c1=S	14µM*	?	50µM*	-3%	8%	-12%
CCc1cc(Cn2nc(-c3ccccc3)cc2C(=O)NCc2ccccc2OC)on1	8%[2.33 µM]	5%	-5%	-20%	30%	0%
Cc1ccc(/C=C2/N=C(c3ccccc3)NNC2=O)cc1	14µM*	-20%	-34%	2%	12%	-24%
O=S(=O)(NCCc1nnc2ccc(SCc3c(F)cccc3Cl)nn12)c1ccccc1	-30%[59 µM]	?	-16%	-2%	24%	/
Cc1ccc(N2CC(NC(=O)CCCc3ccccc3)CC2=O)cc1 (stereo unspecified)	1%[59 µM]	-1%	-4%	-6%	29%	/
Cc1ccc2nc(/C(C#N)=C\c3ccc(N4CCOCC4)o3)[nH]c2c1	10µM*	?	-26%	-12%	-3%	69%
COc1ccc(C2c3[nH]c4ccccc4c3CCN2Cc2cccn2-c2ncccn2)cc1C (stereo unspecified)	18%[0.501 µM]	35µM*	?	3%	?	-6%
O=C(N/N=C/c1cc(Br)cc(Br)c1O)c1cccc(S(=O)(=O)N2CCOCC2)c1	45%[59 µM]	-1%	89µM*	-1%	0%	49%
SMILES	G9a inh	BAZ2B block	JMJD2A Tudor inh	VDR inh	HP1b chromo inh	PLK1 PBD inh
Cc1cc(C)c(NC(=O)OCCN2CCOCC2)c(C)c1	14%	11%	-28%[11.4 µM]	-20%	?	2.7µM*
Cc1[nH]n(-c2ccccc2)c(=O)c1/C=N/NC(=O)COc1ccccc1[N+](=O)[O-]	2%[59 µM]	79µM*	79µM*	-11%	15%	-13%
CN(CCOC(=O)/C=C/c1ccco1)Cc1ccccc1	14µM*	35µM*	25µM*	-16%	?	?
CCOC(=O)Cn1c(=O)oc2cc(S(=O)(=O)Nc3ccccc3F)ccc21	-2%[59 µM]	0%	4%	-5%	40%	/
Cn1cnnc1Sc1nc2ccccc2nc1NS(=O)(=O)c1ccccc1	50µM*	?	-14%	-17%	37%	-12%
CC(C)[C@H](NC(=O)NCCC1=CCCCC1)C(=O)O	19%	-9%	2%[11.4 µM]	4%	50%	-10%
COc1ccc(-c2csc3ncnc(N4CCN(c5ccccc5)CC4)c23)cc1	71µM*	?	?	0%	-7%	-9%
O=C1CCC(C(=O)OCc2cc(Cl)ccc2OC(F)F)N1 (stereo unspecified)	-15%[59 µM]	8%	40µM*	?	-13%	27µM*
O=[N+]([O-])c1ccccc1N=Nc1ccc(O)cc1	/	/	50µM*	6%	?	2%
CCOc1ccccc1N1CC(C(=O)Nc2cc(Cl)ccc2C)CC1=O (stereo unspecified)	10%	-8%	-6%	?	50%	-6%
CC(C)c1ccc(NC(=S)Nc2ccc3cn[nH]c3c2)cc1	79µM*	?	-31%	-4%	0%	-13%

Source: PubChem (National Center for Advancing Translational Sciences (NCATS))
